Bioassay records deposited in PubChem BioAssay by ICCB-Longwood Screening Facility, Harvard Medical School.
Most compounds without a hit are left out; they make up all but 1.4% or so of the library.
AID504770: E. coli YBA685 growth inhibition, screen for V. cholerae RctB inhibitors. AID 504770. E. coli YBA685 rctB-dependent plasmid, OD600 growth, 3 h; active compounds read low. 130,000 tested, 0.27% active. z-score (concentration not given with the values); in the data active = z-score below about -2, passing the limit was not always enough
PV pol inh: poliovirus RNA polymerase inhibition | P03300 | poliovirus polymerase elongation, fluorescence polarization; active compounds read low | % elongation, % (compound at 16.7 µg/mL) | 150,000 tested, 0.66% active; in the data active = % elongation below about 90%
Mtb MenB inh: Mtb MenB enzyme inhibition; 100,000 tested, 0.43% active; inhibition, % (no concentration beside the values); MenB enzyme assay, absorbance read-out; P9WNP5; in the data active = inhibition above about 21%, passing the limit was not always enough
Target sequence (P9WNP5 whole entry, looked up): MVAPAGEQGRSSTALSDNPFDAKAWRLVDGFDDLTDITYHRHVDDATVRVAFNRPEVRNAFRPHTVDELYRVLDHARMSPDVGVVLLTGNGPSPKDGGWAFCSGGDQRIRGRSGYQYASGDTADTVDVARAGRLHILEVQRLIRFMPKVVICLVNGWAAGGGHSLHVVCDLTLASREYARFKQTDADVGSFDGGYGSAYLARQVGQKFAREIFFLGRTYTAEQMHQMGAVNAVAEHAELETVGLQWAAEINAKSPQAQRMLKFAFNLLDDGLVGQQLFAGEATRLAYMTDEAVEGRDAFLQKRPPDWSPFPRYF
MbtI inh: MbtI salicylate synthase inhibition | 100,000 tested, 0.89% active | P9WFX0 | purified MbtI enzyme, fluorescence intensity read-out | inhibition, % (no concentration beside the values); in the data active = inhibition mostly above about 56%, no sharp cut-off; inactive = mostly below about 77%
A number is an active result; - = inactive; . = no result given; ! = a repeat was not active.

SMILES	AID504770	PV pol inh	Mtb MenB inh	MbtI inh
COc1cc(SC)ccc1C(=O)N(C)C1CCN(C)CC1	-	-3.0	-	-
NC(=O)c1ccsc1NC(=O)Cc1ccc(S(=O)(=O)N2CCOCC2)s1	-5.4	-	-	-
Cc1nc(C(F)(F)F)ccc1C(=O)NCc1ccccc1	-	.	.	.
COC(=O)C1(C(C)C)NC(c2ccccc2OC)C2C(=O)N(C)C(=O)C21 (configuration not stated)	-	-	27.1	-
COC(=O)c1c(-c2cccs2)csc1NC(=O)c1ccc(Cl)cc1	.	67.0	.	.
COc1ccc(S(=O)(=O)c2cnc3cc(OC)c(OC)cc3c2N2CCC(C)CC2)cc1	-	-	-	-
CC(C)Cn1cc(NC(=O)NCc2ccc(Cl)cc2)c2ccccc2c1=O	.	-	.	.
Cc1cccc(NC(=O)Nc2cccc(C)c2)c1	-	-	-	-
COCc1cc(C)nc(OCC(=O)N/N=C/c2cccnc2)c1C#N	-	-	-	-
CC(=O)c1ccc(NC(=O)C2=CC(c3cccs3)=NS(=O)(=O)N2C)cc1	.	-12	.	.
C=CCSc1nnc2n(-c3ccccc3)c(=O)c3c4c(sc3n12)CCC4	-	.	.	-
CC(C)(O/N=C(/C(=O)N[C@@H]1C(=O)N2C(C(=O)[O-])=C(C[n+]3ccccc3)CS[C@H]12)c1csc(N)n1)C(=O)O	.	-	-	-
CCOC(=O)/C(C#N)=C\C1=C(N2CCCC2)CC(C)(C)OC1	-	-	-	62
NC(=S)NN=C1C2CC3CC(C2)CC1C3	-	82	-	-
Cc1c(Cl)cccc1N1CC(C)(C)C1=O	-	.	.	.
COCCNC(=O)c1cc(-c2cccnc2)nc2ccc(S(=O)(=O)N3CCCCCC3)cc12	-	-	-	-
COc1ccc(CCNC2=CC(=O)OC23CCCCC3)cc1OC	-	72	-	.
FC(F)(F)c1cccc(Nc2nc3nonc3nc2Nc2ccc(Cl)cc2)c1	.	-	.	.
O=C(c1cnoc1)c1ccccc1O	-	83.0	-	-
Cc1nn(Cc2ccccc2)c(C)c1C(=O)OCc1cccc(S(=O)(=O)N(C)C)c1	-	-	-	-
N#CC1=C(SCC(=O)N(c2ccccc2)c2ccccc2)NC(=O)CC1c1ccco1 (configuration not stated)	-	.	.	.
CCC(=O)c1cc(Cl)ccc1O	-	-	-	-
NCCS	-	-	-	51.4
COC(=O)/C=C/S(=O)(=O)c1ccc(Br)cc1	-2.75	-	-	100.3
CCCCC(CC)C(=O)Nc1nnc(C(C)C)s1 (configuration not stated)	-	-	-	70
SMILES	AID504770	PV pol inh	Mtb MenB inh	MbtI inh
COc1ccc(SS(=O)(=O)c2ccc(OC)c(NC(C)=O)c2)cc1NC(C)=O	-	-	-	91
CC(C)(C)c1ccc(C(=O)Nc2c(C(=O)c3ccc(F)cc3)oc3ccccc23)cc1	.	-	.	.
CC1=C(C)CC2C(=O)N(c3ccc(N4CCOCC4)cc3)C(=O)C2C1 (configuration not stated)	-	-	.	-
O=C1c2cccc3c(N4CCCCC4)ccc(c23)C(=O)N1c1ccccn1	-	-	36	-
O=C(O)CCc1ccc2c(c1)CCO2	-	.	.	.
C=CCn1c(-c2ccncc2)n[nH]c1=S	-	-	-	70
O=C(NCCc1ccc(O)c(O)c1)C(F)(F)F	-	-	.	84.9
CCN(CC)c1ccc(NC(=S)Nc2ccc(S(N)(=O)=O)cc2)cc1	-	-	-	63
COCc1nnc(NC(=O)/C=C/c2ccc3c(c2)OCO3)s1	-	-	-	-
CC(C)NC(=S)N/N=C/c1cccc(O)c1	-	-	-	-
CCn1c(C)nc2cc(OC)ccc21	-	-	.	-
O=C(Nc1nc(CSc2nc3ccccc3s2)cs1)C1CC1	-	83	-	-
COC(=O)C1(c2ccccc2)NC(c2ccccc2C)C2C(=O)N(C)C(=O)C21 (configuration not stated)	-	-	-	-
COc1ccc(CCN=C=S)cc1	-	77.0	-	96.3
Cc1ccc(C(c2nnnn2C(C)(C)C)N2CCC(C)CC2)cc1 (configuration not stated)	-	-	-	-
CCC(CC)NC(=O)CSc1nnc(-c2ccc(C)cc2)n1N	-	78	-	-
C1COCCNCCOCCN1	-	88	-	-
C/C(=N\N1C(=O)c2ccccc2C1=O)c1ccccc1O	-	-	-	-
O=C1C2C3C=CC(O3)C2C(=O)N1c1ccccc1C(F)(F)F (configuration not stated)	-	.	.	.
COC(=O)c1c(NC(=O)CCCOc2cccc(C)c2)sc2c1CCC2	.	-	.	.
O=C(O)C1CSC(c2ccncc2)=N1 (configuration not stated)	-	-	90.1	-
COC(=O)c1c(-c2cccs2)csc1NC(=O)COc1ccc(C)cc1	.	-	.	.
O=C1CC(Nc2ccccc2)C(=O)N1c1ccccc1Cl (configuration not stated)	-	-	-	.
O=C1CC(Sc2cccs2)C(=O)N1c1ccccc1 (configuration not stated)	-	.	.	.
O=C1C(NS(=O)(=O)c2ccccc2)=C/C(=N\S(=O)(=O)c2ccc(F)cc2)c2ccccc21	-	78	-	-
SMILES	AID504770	PV pol inh	Mtb MenB inh	MbtI inh
O=C1C2C3c4ccccc4C(c4ccccc43)C2C(=O)N1Cc1ccco1 (configuration not stated)	-	-	23	-
CC1C(=O)NN=C1C(=O)N/N=C/c1ccc(OC(=O)c2ccco2)cc1 (configuration not stated)	-	-	-	-
O=C(NC(Cc1ccccc1)C(=O)OCc1ccccc1)c1cccs1 (configuration not stated)	-	-	.	-
CCN(C(=O)NC1(C(F)(F)F)Oc2ccc(Cl)cc2O1)C1CCCCC1 (configuration not stated)	-	-	-	71
CC(=O)/C=C(\C)Nc1ccccc1S	-	-	28	-
CCNS(=O)(=O)c1ccc(S(=O)(=O)N(Cc2ccccn2)C2CCCCC2)cc1	-	-	-	-
O=S1(=O)C=C(SCCN2CCOCC2)c2ccccc21	-3.4	-	-	-
CCN1CCc2c(sc3c2C(=O)NC(c2ccc(COc4cccc(C(F)(F)F)c4)o2)N3)C1 (configuration not stated)	-	-	-	-
Cc1ccc(CCNC(=O)c2cnc3c(-c4ccc(F)cc4)c(C)nn3c2C)cc1	.	76.0	.	.
N#CCOC(=O)c1nc(-c2ccccc2)n(-c2ccccc2)n1	-	83	-	-
O/N=C/c1nc2cc(Cl)ccc2o1	-	76	-	-
Cc1onc2c1C(=O)CC(C)(C)C2	-	-	-	-
CCN(CC)c1ccc(/C=c2\sc3nc(-c4ccco4)nn3c2=O)cc1	-	-	-	-
O=C1NC(=S)NC(=O)C1=C/C=C/c1ccco1	-	72	-	-
COc1cc2ccncc2cc1OC	-	.	-	-
O=C(CC(SC1CCCCC1)C(=O)O)c1ccc(Br)cc1 (configuration not stated)	-	-	-	.
CC1SC(c2ccccc2)NC1=O (configuration not stated)	-	-	-	91
COC(=O)C1=C(C)NC(=O)C1(NS(=O)(=O)c1ccc(C)cc1)C(F)(F)F (configuration not stated)	-	-	-	-
O=C1NC2(CCCC2)N=C1c1ccccc1	-	-	-	-
O=C1CC(c2n[nH]c(=S)o2)CN1c1ccc(Cl)cc1 (configuration not stated)	-	-	-	82
CC1CN(C)CC(C)C1(O)c1ccccc1 (configuration not stated)	-	-	-	.
COc1ccccc1-c1cc(C(=O)Nc2sc3c(c2C#N)CCCC3)no1	.	82	.	.
